Source: PubChem BioAssay AID1920062 (Sanford-Burnham Center for Chemical Genomics, 2024)
Out of some 370,000 compounds screened, about 400 (0.11%) were called active. The sample holds actives, similar compounds and a random draw of the others, so the mix is not that of the screen.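 Rule for the calls: active = activation at 10 µM reaching about 35% in either raw or pattern-adjusted values (limit read from the data); inactive = the rest.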

target: Atrial natriuretic peptide receptor 2 (Homo sapiens) (UniProt P20594); test: GC-B stimulated cGMP production enhancers – HEK293 GC-B cells, cGMP TR-FRET, EC30 CNP, primary screen (AID 1920062); settings: at 10 µM, stronger effect = higher value, 0% at EC30 CNP, 100% saturating CNP
Sequence (P20594 whole entry, looked up): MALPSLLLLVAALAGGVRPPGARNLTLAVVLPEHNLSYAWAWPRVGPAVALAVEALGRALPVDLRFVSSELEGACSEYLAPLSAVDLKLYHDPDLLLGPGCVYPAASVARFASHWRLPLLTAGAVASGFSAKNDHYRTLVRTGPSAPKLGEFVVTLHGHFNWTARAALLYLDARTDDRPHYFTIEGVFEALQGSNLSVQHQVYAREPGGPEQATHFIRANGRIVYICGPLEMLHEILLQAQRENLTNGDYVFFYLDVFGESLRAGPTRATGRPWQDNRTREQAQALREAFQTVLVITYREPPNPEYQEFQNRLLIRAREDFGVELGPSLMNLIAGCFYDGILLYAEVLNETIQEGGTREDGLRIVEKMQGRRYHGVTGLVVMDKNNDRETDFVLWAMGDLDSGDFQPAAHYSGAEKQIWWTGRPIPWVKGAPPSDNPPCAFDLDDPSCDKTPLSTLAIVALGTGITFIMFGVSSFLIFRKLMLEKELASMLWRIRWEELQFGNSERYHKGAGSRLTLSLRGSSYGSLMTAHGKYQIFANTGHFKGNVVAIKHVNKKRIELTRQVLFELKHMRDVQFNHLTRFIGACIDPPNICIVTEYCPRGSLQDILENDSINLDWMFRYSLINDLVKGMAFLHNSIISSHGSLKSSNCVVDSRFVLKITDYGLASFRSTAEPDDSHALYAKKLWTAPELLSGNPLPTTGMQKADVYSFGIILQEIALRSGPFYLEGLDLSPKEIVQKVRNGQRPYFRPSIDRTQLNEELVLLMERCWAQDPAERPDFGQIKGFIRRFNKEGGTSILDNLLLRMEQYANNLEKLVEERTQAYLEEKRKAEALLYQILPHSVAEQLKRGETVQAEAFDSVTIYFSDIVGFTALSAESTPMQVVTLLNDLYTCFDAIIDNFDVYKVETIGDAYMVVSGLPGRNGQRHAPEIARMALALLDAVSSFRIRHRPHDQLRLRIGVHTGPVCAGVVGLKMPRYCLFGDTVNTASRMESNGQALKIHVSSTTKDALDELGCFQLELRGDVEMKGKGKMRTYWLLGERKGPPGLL

activation, active:
C/C(Cl)=C\Cn1c(Nc2cccc(C)c2)nc2c1c(=O)n(C)c(=O)n2C 45.4%
c1coc(CCNc2ncnc3ccc(-c4ccc5c(c4)OCO5)cc23)c1 50.1%
CN(C)C(=O)c1cccc(-c2cnc3sc(NCc4ccc5c(c4)OCO5)nn23)c1 43%
COC(=O)Cc1c(-c2[nH]c3ccccc3c2CC(=O)OC)[nH]c2ccccc12 36.5%
Nc1c(C(=O)NCc2ccccc2)sc2nc3c(cc12)C(=O)CCC3 41.5%
COc1ccc(CSc2nc(N3CCOCC3)c3c(c2C#N)CC(C)(C)OC3)cc1 48.4%
CCn1c(=O)c([N+](=O)[O-])c(NCc2ccc3c(c2)OCO3)c2ccccc21 38.9%
Cc1ccc(CN(N=Nc2nonc2N)c2nonc2N)c(C)c1 42.7%

activation, inactive:
COc1ccccc1C(=O)CSc1nnc(-c2ccccn2)n1-c1ccccc1 -3.37%
CN1CCN(S(=O)(=O)c2ccc(NC(=O)C3CCCO3)cc2)CC1 (centres undefined) 1.58%
COc1ccc(C2c3ccc(O)cc3Oc3ncn(CCCO)c(=N)c32)cc1OC (centres undefined) 2.6%
CCc1nn(CCCC(=O)NC(C)c2ccccc2)c(=O)c2cc3occc3n12 (centres undefined) -9.68%
COCCn1c(CN2CCC(Cc3ccccc3)CC2)nc2c1c(=O)n(C)c(=O)n2C -2.04%
O=C(CCCCCN1C(=O)C2C3C=CC(C3)C2C1=O)Nc1ccccn1 (centres undefined) 9.16%
C=CCn1nc(C(=O)OCC)cc1-c1sc(NC(=O)c2ccccc2)nc1C 3.57%
COc1ccc(OC)c(-n2nnnc2SCC(=O)Nc2cc(C)ccc2OC)c1 -3.61%
CC(C)n1c(-c2ccncc2)n[nH]c1=S 5.74%
COc1cccc(COC(=O)C2CCN(S(=O)(=O)c3cccs3)CC2)c1OC 1.88%
CC(NCc1nc2ccccc2n1C)C12CC3CC(CC(C3)C1)C2 (centres undefined) -3.22%
CCn1c(/C=C/Nc2ccccc2)[n+](CC)c2ccc(C(=O)OCC(F)(F)F)cc21 -2.59%
COc1cc(CCC(=O)N2CCN(c3ccccc3Cl)CC2)cc(OC)c1OC -3.86%
COc1cccc(CC(=O)N2CCN(C(=O)C(=O)c3cccc(C(F)(F)F)c3)CC2)c1 0.51%
Cc1ccc(/C=C(\C#N)C(=O)Nc2cccc3ncccc23)o1 -4.94%
Cc1ccccc1C1=NC(C(F)(F)F)(C(F)(F)F)c2c(n(-c3ccc(F)cc3)c(=O)[nH]c2=O)N1 -3.86%
COC(=O)[C@@H]1C[C@@]2(O)[C@H](O)[C@H](O)[C@H](O)C[C@H]2N1Cc1ccc(C)s1 6.96%
CC1=NN(C(=O)Cc2ccc(C)cc2)C(O)(c2cccnc2)C1 (centres undefined) -0.71%
CCCCn1c(N)c(N(CC(C)C)C(=O)c2cccc(S(=O)(=O)N3CCN(C(C)=O)CC3)c2)c(=O)[nH]c1=O 4.82%
Cc1cccc(N(C(=O)Cc2cccs2)C(C(=O)NCc2ccco2)c2ccncc2)c1 (centres undefined) -16%
O=C(CCCN1C(=O)C2C3C=CC(C3)C2C1=O)N1CCN(c2ccccc2)CC1 (centres undefined) 6.38%
CC1CCCCC12NC(=O)N(CC(=O)Nc1ccc(S(=O)(=O)Nc3ncccn3)cc1)C2=O (centres undefined) 1.08%
CC1(C)OC(=O)C2=C(C[C@@H](C3CC3)O[C@H]2CCc2cccc(Cl)c2)O1 3.35%
CC(=O)Nc1ccc(/C(C)=N/NC(=O)CN(c2ccccc2Br)S(C)(=O)=O)cc1 1.02%
O=C1CCC(=O)N(c2ccccc2)N1 0.63%
O=Cc1c(Cl)cccc1Cl -13.9%
COC(=O)c1ccc([C@@H](O)[C@H](C)C(=O)CC(=O)OC(C)(C)C)cc1 5.42%
O=C(CC1CCCCC1)NCc1ccccc1 0.16%
Cc1ccc(C(=O)N2CCCC(c3ccccc3)=N2)cc1 2.95%
COC(=O)c1ccc2nc(-c3ccc(C)cc3)c(Cc3ccc(OC)cc3C)n2c1 17.2%
COc1ccc(CNC(=O)COC(=O)CCS(=O)(=O)c2ccc(C)cc2)cc1OC -7.76%
N#Cc1ccc(C(=O)Nc2nc(-c3cccs3)c(C(=O)C(F)(F)F)s2)cc1 -0.02%
COC(=O)[C@@H]1C[C@@]2(O)[C@@H](O)[C@@H](O)[C@@H](O)C[C@H]2N1Cc1ccc(C)s1 -2.84%
N#CC1(NC(=O)COc2ccc3oc4ccccc4c3c2)CCCCC1 -3.84%
O=C(OCCN1C(=O)c2ccccc2C1=O)[C@@H]1CC(O)CN1S(=O)(=O)c1ccccc1[N+](=O)[O-] (some centres undefined) -3.1%
Cc1cnc(C)c(N2CCN(C(=O)C3CCC(=O)N(CCc4cccc(F)c4)C3)CC2)n1 (centres undefined) 1.57%
Nc1nc(SC23CC4CC(CC(C4)C2)C3)ns1 -0.97%
COc1ccc(OC)c(Cc2cnc3nc(N)nc(N)c3c2C)c1 -1.38%
COc1ccc(C(=O)OC(C)C(=O)NC2CCCC2)cc1S(=O)(=O)N1CCOCC1 (centres undefined) -5.5%
CCC(C)(C)NC(=O)C(c1cccc(OC)c1OC)N(CC(C)C)C(=O)CCC(=O)Nc1cc(C)on1 (centres undefined) -7.74%
CCN(C(=O)COC(=O)c1c(NC(C)=O)sc(C)c1C)C1CCS(=O)(=O)C1 (centres undefined) -6.94%
O=C(NNC(=S)Nc1ccc(F)cc1)[C@H]1C[C@@H]1c1ccccc1 2.74%
CN(Cc1cccnc1)C(=O)c1cc(COc2ccc3ncccc3c2)on1 0.47%
CCOc1ccccc1N1CCN(C(=S)Nc2ccc(S(N)(=O)=O)cc2)CC1 0.9%
CCOCCCNC(=O)C(NC(=O)c1ccc(=O)[nH]c1)c1ccc(Cl)cc1 (centres undefined) -0.69%
COc1cc(C2C(N3C(=O)c4ccccc4C3=O)C(=O)N2c2ccc(C)c(C)c2)cc(OC)c1OC (centres undefined) 3.45%
CCCCc1ccc(S(N)(=O)=O)cc1 1.33%
CC(C)(C)c1ccc(C(=O)NCC(=O)OCN2C(=O)c3ccccc3C2=O)cc1 -3.65%
c1ccc(CSc2ncnc3c2sc2nc(N4CCOCC4)c4c(c23)CCCC4)cc1 -0.49%
Cc1ccc(C(=O)COC(=O)CCCC(=O)NC2CCCCC2)cc1[N+](=O)[O-] -3.79%
O/N=C(\c1ccc2c(c1)OCCO2)C1CCCCC1 0.81%
O=C1CC(=O)Nc2cc(S(=O)(=O)N3CCN(c4cccc(C(F)(F)F)c4)CC3)ccc2N1 1.05%
O=C(NCc1cc(C(F)(F)F)cc(C(F)(F)F)c1)C1CC(c2cccc(F)c2)=NO1 (centres undefined) 4.68%
O=C(Nc1ccc(Br)cc1)c1cccc(NC(=O)C2C3CC4OC(=O)C2C4C3)c1 (centres undefined) -4.37%
C/C(COc1ccccc1)=N\NC(=O)c1nnn(-c2nonc2N)c1-c1ccc(C)cc1 -1.04%
COC(=O)c1ccc2ccccc2c1OC1OC(CO)C(O)C(O)C1NC(C)=O (centres undefined) 1.14%
O=c1c2ccccc2c(-c2ccc(Br)cc2)nn1Cc1ccccc1 0.94%
O=C(NCc1ccncc1)C1CCCN(S(=O)(=O)c2ccc(Br)cc2)C1 (centres undefined) -0.66%
CCCCn1c(N)c(N2CCOCC2)c(=O)n(CC(=O)NCCc2ccccc2)c1=O 0.41%
Cc1ccc(S(=O)(=O)N2CCOCC2)cc1NC(=O)CSc1nnc(N)s1 -3.12%
Cc1ccc(NC(=S)N2CCCC(c3ccccc3)=N2)cc1 -5.08%
COc1ccc(OC)c(NC(=O)c2cnn(-c3ccccc3Cl)c2NC(=O)c2ccco2)c1 -0.32%
CC(C)OC(=O)c1sc2nc3c(cc2c1N)C(=O)CCC3 16.4%
CCOC(=O)C1CCN(C(=O)Cc2c(C(=O)O)[nH]c3ccccc23)CC1 -0.71%
Cc1ccc(NS(=O)(=O)c2ccc(C(=O)NCCCN3CCOCC3)cc2)cc1 1.4%
COc1ccc(S(=O)(=O)N2CCN(C)CC2)c(C)c1 -1.64%
CCOC(=O)C1(Cc2ccccc2C)CCCN(C(=O)CN2C(=O)CSC2=O)C1 (centres undefined) 1.31%
OC(CCl)CCl -3.1%
CC1CCCCN1S(=O)(=O)CCNC(=O)c1ccccc1 (centres undefined) -2.73%
CS(=O)(=O)Nc1ccccc1N=C(c1ccccc1)c1ccccc1 4.92%
CC(=O)NC(Cc1ccc(F)cc1)C(=O)O (centres undefined) 7.58%
CCCCCN(C(=O)NC(=O)Nc1ccccc1OC)S(C)(=O)=O 0.44%
COc1ccc(-n2c(SCC(=O)Nc3ccc4c(c3)OCCO4)nnc2-c2ccc(Cl)cc2)cc1 -4.33%
Cc1ccc(CNC(=O)C(=O)c2cn(CC(=O)N3CCOCC3)c3ccccc23)cc1 -3.39%
CN(C)c1nc2n(c(=O)n1)CCO2 4.05%
Cn1c(CC2Sc3ccccc3NC2=O)nnc1SCC(=O)c1ccc(Cl)cc1 (centres undefined) -0.22%
CC[C@]1(C(=O)OC)[C@H]2C(=O)N(C)C(=O)[C@H]2[C@H]2CN(C)C(=NCc3ccccc3)N21 -1.82%
O=C(Cn1nnc(-c2ccc3c(c2)OCO3)n1)NCc1ccco1 -0.02%
Cc1ccc(CSc2ccc(S(=O)(=O)N3CCCCC3)cn2)cc1 -1.29%
COC(=O)c1cc(S(=O)(=O)N2CCN(C(=O)C3CCCO3)CC2)cn1C (centres undefined) -2.49%
COC(=O)[C@]1(Cc2ccccc2)N[C@H](CN(C)S(=O)(=O)c2ccc(F)cc2)[C@@H]2C(=O)N(Cc3ccccc3)C(=O)[C@@H]21 -3.49%
